Shown are actives, neighbours in structure and some others; about 19% of the full set was active somewhere.
TDP1 cell CPT = growth inhibition of DT40 Tdp1-/-;hTDP1 cells with camptothecin (screen for TDP1 inhibitors). chicken DT40 Tdp1-/-;hTDP1 cells + 20 nM CPT, ATP luminescence, 48 h. Potency, µM (highest dose often 46.2 µM), for inactives: at the highest dose activity change, negative = growth inhibition, hits mostly inhibitors. 12% of 420,000 active; note: nearly all actives have a fitted effect of over 55% in size
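Cell growth measured by CellTiter-Glo luminescence after a minimum 48 h, 37 C compound exposure with 20 nM CPT in Tdp1-knockout DT40 cells stably expressing hTDP1, seeded 400/well; qHTS titration format.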
DT40 TDP1 no CPT = qHTS for Inhibitors of human tyrosyl-DNA phosphodiesterase 1 (TDP1): qHTS in cells in absence of CPT; AID 686978, 2013; 15% of 420,000 active; DT40 Tdp1-/- hTDP1 cells, no CPT, ATP luminescence, 48 h; Potency, µM (top dose mostly 46.2 µM), for inactives: at the top dose activity change, negative = growth inhibition, usual class: inhibitors; note: nearly all actives have a fitted effect of over 55% in size
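Compound effects on proliferation are scored in DT40 Tdp1-/-;hTDP1 cells in the absence of CPT. ATP levels (CellTiter-Glo luminescence) are recorded after a ≥48 hr, 37 °C incubation.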
KB-V1 MDR tox = kills drug-selected multidrug resistant KB-V1 cells | KB-V1 MDR cells viability, CellTiter-Glo, 72 h | 3.4% of 400,000 active | Potency, µM (top dose mostly 46.1 µM), most hits filed as cytotoxic; note: nearly all actives have a fitted effect of over 60% in size
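Drug-selected KB-V1 cells, grown in DMEM lacking phenol red with 10% FBS, receive compound titrations; after three days at 37 degrees C, surviving cell ATP is quantified by CellTiter-Glo luminescence and responses normalized and curve-fitted.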
KB-3-1 cytotox = KB-3-1 parental cell cytotoxicity; KB-3-1 viability, CellTiter-Glo ATP luminescence, 72 h; Potency, µM (doses to about 46.1 µM), hits mostly cytotoxic; 1.4% of 400,000 active; AID 1347075; note: nearly all actives have a fitted effect of over 60% in size
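Here the drug-naive KB-3-1 line serves as comparator for MDR sub-line selectivity; cells received compound titrations, 72 h at 37 °C, then CellTiter-Glo readout.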
HT1080-NT tox = kills 2HG-producing HT-1080-NT fibrosarcoma cells. HT-1080-NT fibrosarcoma viability, CellTiter-Glo ATP luminescence, 48 h. Potency, µM (doses to about 46.1 µM), without a hit: top-dose activity, negative = less viability, hits mostly cytotoxic. 1.6% of 360,000 active. AID 686970;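 note: NT is the 2HG producing partner of a matched IDH1 knockdown line; 0% = DMSO-treated cells and -100% = media-only wells without cells; nearly all actives have a fitted effect of over 55% in size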
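Viability by CellTiter-Glo luminescence after 48 h compound exposure at 37C of HT-1080-NT cells (750/well, RPMI, 5% FBS). % activity scaled between DMSO wells and medium-only wells, then curve-fitted and categorized by curve class.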
HT1080 IDH1KD tx = HT-1080 IDH1 knockdown cell toxicity (counter line). Potency, µM (doses to about 46.1 µM), for the others: at the top dose activity, negative = toxicity, usual class: cytotoxic. HT-1080 IDH1 knockdown viability, ATP luminescence, 48 h. 2% of 360,000 active;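 note: 0% = DMSO wells and -100% = cell-free medium wells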
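Using the IDH1-knockdown HT-1080 line run in the same batch and compound series as the NT line, viability after 48 h at 37 °C was determined by CellTiter-Glo luminescence and expressed as % activity.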
Starred values were filed as active, the others as inactive; i = inactive; u = inconclusive; x = no result shown; ! = repeats disagree; [ ] = remark or other dose. Calls come from the whole dose curve; as a rule, active = well fitted curve in the direction sought with a large enough effect; inconclusive = small, poorly fitted or top-dose-only effect, or another doubt; inactive = no such curve, though single readings can be large; an effect the other way counts as inactive or inconclusive. Unless noted, % is set by controls: 0 for no effect and ±100 for the full control effect; potency is the fitted concentration of half-maximal effect.

SMILES | TDP1 cell CPT | DT40 TDP1 no CPT | KB-V1 MDR tox | KB-3-1 cytotox | HT1080-NT tox | HT1080 IDH1KD tx
c1ccc(CN2CCC(=NNc3nc4ccccc4[nH]3)CC2)cc1 | 3% | -24% | i | i | -30% | u
COc1ccc(OCCOc2ccc(S(=O)(=O)N3CCCC3)cc2C(N)=O)cc1 | u | u | i | i | 6% | -5%
COCCNC(=O)/C(C#N)=C/c1c(N2CCN(c3ccccc3)CC2)nc2ccccn2c1=O | -30% | 18µM* | i | i | 25% | 0%
CC1(C(=O)Nc2cccc(C#N)c2)CCN1C(=O)C1(c2ccccc2)CC1 (centres undefined) | 5.2µM* | u | i | i | u | 13%
COc1cc(/C=C2\SC(N3CCC(C)CC3)=NC2=O)ccc1O | -23% | u | i | i | 1% | -12%
CCCCN(C=O)c1c(CC)nc2c(OCC(=O)C(C)(C)C)cccn12 | u | -25% | i | i | 22% | 11%
Cc1cccc(Sc2c([N+](=O)[O-])ncn2C)c1 | u | 23µM* | i | i | 2% | 6%
COC(=O)N1CCC2(CCCN(c3cccc(-c4ccccc4)c3)C2)CC1 | 8% | u | x | x | x | x
Cc1cc(C)n(-c2nc(NC(C)C)nc(NC(C)(C)C)n2)n1 | 1.3µM* | 0.79µM* | i | i | x | x
CCCCC[C@H](C)N1C[C@@H](COCc2ccccc2)Oc2cc(N3CCC[C@@H]3COC)ccc2S1(=O)=O | 21µM* | 18µM* | u | i | 11% | 16%
Cc1ccc(S(=O)(=O)NCc2ccccc2)cc1C(=O)N1CCCCC1 | -6% | 2% | i | i | 16% | 3%
O=C(O)C(Cc1cc(I)c(O)c(I)c1)c1ccccc1 (centres undefined) | 0% | u | x | x | x | x
CN(C)S(=O)(=O)c1ccc(C(=O)Nc2nc(-c3cccs3)cs2)cc1 | 21µM* | u | i | i | -16% | -9%
CCN(CC)CCOc1ccc2c(c1)C(=O)c1cc(OCCN(CC)CC)ccc1-2 | 15µM* | 10µM* | x | x | x | x
CCOC(=O)C1(C)CCCCN1C(=O)c1ccco1 (centres undefined) | -7% | -2% | i | i | 27% | 22%
COc1ccc(S(=O)(=O)N2CCC(C(=O)Nc3cc(C(F)(F)F)ccc3Cl)CC2)cc1 | u | 16µM* | u | u | x | x
CCc1cccc(CC)c1NC(=O)CCCSc1nc2ccccc2s1 | u | u | 12µM* | u | -3% | -22%
O=C(NC1CCCC1)c1cnn2c(C(F)(F)F)cc(-c3ccco3)nc12 | -29% | u | 5.2µM* | i | 3% | u
O=C(COc1ccccc1C(=O)Nc1ccccc1)Nc1ccccc1F | u | 16µM* | i | i | x | x
COc1ccccc1/C=C/c1onc(C)c1S(=O)(=O)N1CCC(C(=O)NC2CCCCCC2)CC1 | u | -6% | i | i | 4% | 17%
Cc1ccc(C(=O)NC(C(=O)OCc2cn3cc(Cl)ccc3n2)C(C)C)cc1 (centres undefined) | u | -28% | i | i | 9% | 4%
CCOC(=O)c1c(-c2ccc(C)o2)csc1NC(=O)CN1CCC(C(N)=O)CC1 | u | u | i | i | u | u
O=C1CN(C(=O)COC(=O)c2ccccc2O)c2ccccc2N1 | 3% | -9% | i | i | u | 18%
CC(C)C[C@H](NC(=O)c1nc[nH]c1C(=O)N1CCN(C(=O)OC(C)(C)C)CC1)C(=O)OCc1ccccc1 | 18µM* | 16µM* | i | u | -6% | -10%
CCCc1nc2oc3c(NCc4ccccn4)ncnc3c2c2c1COC(C)(C)C2 | 15µM* | 15µM* | u | i | -1% | -2%
SMILES | TDP1 cell CPT | DT40 TDP1 no CPT | KB-V1 MDR tox | KB-3-1 cytotox | HT1080-NT tox | HT1080 IDH1KD tx
Nc1ccccc1NC(=O)NC(=O)c1ccccc1 | u | 6% | i | i | -1% | 1%
CCOC(=O)c1sc(NC(=O)c2nc3ncccn3n2)c(C(=O)OC(C)C)c1C | -1% | -5% | i | i | x | x
CCc1[nH]nc(C(=O)NC2CCCc3c2cnn3-c2cc(C)cc(C)c2)c1C (centres undefined) | 0% | u | x | x | u | -22%
Cc1ccc(NS(=O)(=O)c2ccc(-c3cnc(C4CC4)o3)cc2)cc1N(C)C | 1µM* | 0.73µM* | i | i | x | x
CCCCN(C=O)c1c(CC)nc2c(OCCn3cccc3)cccn12 | u | 23µM* | i | i | -4% | 2%
COc1ccc(C2=NN(CCC(=O)NCc3cccs3)C(=O)CC2)cc1 | -12% | -4% | i | i | 16% | 6%
O=C(NC1CCCC1)c1cnn2c(C(F)(F)F)cc(-c3ccc4c(c3)OCO4)nc12 | 7.3µM* | 16µM* | u | i | 4% | 10%
CSc1cccc(NC(=O)NCc2cccc(CNC(=O)Nc3cccc(SC)c3)c2)c1 | u | u | i | u | 23µM* | u
COc1ccccc1C1Nc2cccc3cccc(c23)N1 | 15µM* | 21µM* | i | i | -2% | -5%
COc1ccc(-c2nnn(CC(=O)N(Cc3cccs3)C(C)C(=O)NCCC(C)C)n2)cc1OC (centres undefined) | 15µM* | 21µM* | i | i | -27% | -13%
Cc1ccnc(N2CCN(C(=O)CSc3nc4ccccc4nc3N3CCC(C)CC3)CC2)c1 | u | u | i | i | -4% | -3%
Cn1c(=O)c2c(nc(Br)n2C/C=N/NC(N)=S)n(C)c1=O | 21µM* | u | i | i | -11% | u
CCCNC(=O)c1cccc(Br)c1 | 4% | 3% | i | i | -1% | -2%
CC(C)(C)OC(=O)N1CCCN(C(c2cc3ccccc3o2)c2nnnn2C(C)(C)C)CC1 (centres undefined) | u | u | u | i | u | u
CNS(=O)(=O)c1cn(CC(=O)Nc2ccc(C(C)=O)cc2)cc1S(=O)(=O)NC | -7% | 0% | i | i | x | x
CC1CCc2cccc3c2N1c1cc(C#N)c(C#N)cc1O3 (centres undefined) | -22% | u | u | 7.3µM* | 10%[9.24 µM] | -1%
COc1ccc(-n2c(=O)[nH]c3cc(C(=O)NCCc4ccc(Cl)cc4)ccc3c2=O)cc1OC | 23µM* | 15µM* | i | i | 0% | -8%

Source: PubChem
